Test results as given in the supplement of paper PMC4022240.
± gives the standard deviation.

How the values were obtained:
Experiment in all cases: peptide microarray binding signal (635 nm), min-max normalized on array (fraction of array maximum); higher = stronger binding
Details in all cases: peptide region: H3 5-17
[1] = molecular target: T1, HaloTag-ATRX ADD domain (163-292)
T1 chain: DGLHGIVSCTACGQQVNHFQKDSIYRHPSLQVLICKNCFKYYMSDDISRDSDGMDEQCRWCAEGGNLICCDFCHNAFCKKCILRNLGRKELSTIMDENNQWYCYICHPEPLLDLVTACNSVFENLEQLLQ
Procedure: (§1)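 Histone 13-mer peptides were synthesized as cellulose conjugates with a C-terminal 20-atom PEG linker and printed in triplicate on nitrocellulose. The sequence given is the unmodified backbone; PTMs (Kme1/2/3, Kac, Sph/Tph, Rme/Rme2a/Rme2s, Rcit) are listed in the label and the 'peptide modifications' condition. Slides were probed at 4 °C for 1 h with biotin-labelled (HQ)5-HaloTag reader fusions (ATRX-ADD, ING2-PHD) then streptavidin-Alexa647, or with rabbit histone antibodies then anti-rabbit Alexa647. The mean 635 nm signal of the triplicate spots was scaled 0-1 between the lowest and highest values on each array.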

[2] = molecular target: HaloTag-ING2 PHD (mouse Ing2 200-280)
Procedure: as §1

[3] = molecular target: anti-H3K4me3 antibody ab8580
Procedure: as §1

[4] = molecular target: anti-H3K9me3 antibody ab8898
Procedure: as §1

[5] = peptide modifications: H3K9me2 H3K14me2, binder concentration: 1:2,000 dilution
[6] = peptide modifications: H3K9me2 H3K14me2, binder concentration: 1:10,000 dilution
[7] = peptide modifications: H3K9me1 H3K14me2, binder concentration: 1:2,000 dilution
[8] = peptide modifications: H3K9me1 H3K14me2, binder concentration: 1:10,000 dilution
[9] = peptide modifications: H3K9me2 H3K14me3, binder concentration: 1:2,000 dilution
[10] = peptide modifications: H3K9me2 H3K14me3, binder concentration: 1:10,000 dilution
[11] = peptide modifications: H3K9me1 H3K14ac, binder concentration: 1:2,000 dilution
[12] = peptide modifications: H3K9me1 H3K14ac, binder concentration: 1:10,000 dilution
[13] = peptide modifications: H3K9me2, binder concentration: 1:2,000 dilution
[14] = peptide modifications: H3K9me2, binder concentration: 1:10,000 dilution
[15] = peptide modifications: H3K9me1 H3K14me1, binder concentration: 1:2,000 dilution
[16] = peptide modifications: H3K9me1 H3K14me1, binder concentration: 1:10,000 dilution
[17] = peptide modifications: H3K9ac H3S10ph, binder concentration: 1:2,000 dilution
[18] = peptide modifications: H3K9ac H3S10ph, binder concentration: 1:10,000 dilution
[19] = peptide modifications: H3K9me1 H3T11ph, binder concentration: 1:2,000 dilution
[20] = peptide modifications: H3K9me1 H3T11ph, binder concentration: 1:10,000 dilution
[21] = peptide modifications: H3K9ac H3T11ph, binder concentration: 1:2,000 dilution
[22] = peptide modifications: H3K9ac H3T11ph, binder concentration: 1:10,000 dilution
[23] = peptide modifications: H3K9me3 H3K14ac, binder concentration: 1:2,000 dilution
[24] = peptide modifications: H3K9me3 H3K14ac, binder concentration: 1:10,000 dilution

QTARKSTGGKAPR [H3 5-17 Q T A R Kme2 S T G G Kme2 A P R]
peptide microarray binding signal ([1]; peptide modifications: H3K9me2 H3K14me2, binder concentration: 50 nM): 0.00555 ± 0.0003
peptide microarray binding signal ([1]; peptide modifications: H3K9me2 H3K14me2, binder concentration: 500 nM): 0.011 ± 0.00059
peptide microarray binding signal ([2]; peptide modifications: H3K9me2 H3K14me2, binder concentration: 10 nM): 0.00937 ± 0.00041
peptide microarray binding signal ([2]; peptide modifications: H3K9me2 H3K14me2, binder concentration: 100 nM): 0.00999 ± 0.0011
peptide microarray binding signal [3, 5]: 0.00672 ± 0.00077
peptide microarray binding signal [3, 6]: 0.00496 ± 0.00056
peptide microarray binding signal [4, 5]: 0.175 ± 0.021
peptide microarray binding signal [4, 6]: 0.0735 ± 0.0023

QTARKSTGGKAPR [H3 5-17 Q T A R Kme S T G G Kme2 A P R]
peptide microarray binding signal ([1]; peptide modifications: H3K9me1 H3K14me2, binder concentration: 50 nM): 0.004514 ± 3.4e-05
peptide microarray binding signal ([1]; peptide modifications: H3K9me1 H3K14me2, binder concentration: 500 nM): 0.00667 ± 0.00028
peptide microarray binding signal ([2]; peptide modifications: H3K9me1 H3K14me2, binder concentration: 10 nM): 0.00555 ± 0.0003
peptide microarray binding signal ([2]; peptide modifications: H3K9me1 H3K14me2, binder concentration: 100 nM): 0.00595 ± 0.00024
peptide microarray binding signal [3, 7]: 0.00206 ± 0.00041
peptide microarray binding signal [3, 8]: 0.00211 ± 0.00015
peptide microarray binding signal [4, 7]: 0.00979 ± 0.0019
peptide microarray binding signal [4, 8]: 0.00352 ± 0.00022

QTARKSTGGKAPR [H3 5-17 Q T A R Kme2 S T G G Kme3 A P R]
peptide microarray binding signal ([1]; peptide modifications: H3K9me2 H3K14me3, binder concentration: 50 nM): 0.00301 ± 0.00046
peptide microarray binding signal ([1]; peptide modifications: H3K9me2 H3K14me3, binder concentration: 500 nM): 0.002 ± 0.00021
peptide microarray binding signal ([2]; peptide modifications: H3K9me2 H3K14me3, binder concentration: 10 nM): 0.00143 ± 1.7e-05
peptide microarray binding signal ([2]; peptide modifications: H3K9me2 H3K14me3, binder concentration: 100 nM): 0.00106 ± 3e-05
peptide microarray binding signal [3, 9]: 0.00126 ± 0.00029
peptide microarray binding signal [3, 10]: 0.00405 ± 0.0015
peptide microarray binding signal [4, 9]: 0.00464 ± 0.0015
peptide microarray binding signal [4, 10]: 0.00646 ± 0.0028

QTARKSTGGKAPR [H3 5-17 Q T A R Kme S T G G Kac A P R]
peptide microarray binding signal ([1]; peptide modifications: H3K9me1 H3K14ac, binder concentration: 50 nM): 0.00661 ± 0.00012
peptide microarray binding signal ([1]; peptide modifications: H3K9me1 H3K14ac, binder concentration: 500 nM): 0.0218 ± 0.0024
peptide microarray binding signal ([2]; peptide modifications: H3K9me1 H3K14ac, binder concentration: 10 nM): 0.0233 ± 0.0035
peptide microarray binding signal ([2]; peptide modifications: H3K9me1 H3K14ac, binder concentration: 100 nM): 0.0424 ± 0.0029
peptide microarray binding signal [3, 11]: 0.00255 ± 0.00039
peptide microarray binding signal [3, 12]: 0.00228 ± 0.00016
peptide microarray binding signal [4, 11]: 0.0548 ± 0.0034
peptide microarray binding signal [4, 12]: 0.016 ± 0.00023

QTARKSTGGKAPR [H3 5-17 Q T A R Kme2 S T G G K A P R]
peptide microarray binding signal ([1]; peptide modifications: H3K9me2, binder concentration: 50 nM): 0.0133 ± 0.0071
peptide microarray binding signal ([1]; peptide modifications: H3K9me2, binder concentration: 500 nM): 0.0011 ± 2.1e-05
peptide microarray binding signal ([2]; peptide modifications: H3K9me2, binder concentration: 10 nM): 0.00334 ± 9.6e-05
peptide microarray binding signal ([2]; peptide modifications: H3K9me2, binder concentration: 100 nM): 0.00248 ± 8.6e-05
peptide microarray binding signal [3, 13]: 0.00583 ± 0.0036
peptide microarray binding signal [3, 14]: 0.0112 ± 0.0032
peptide microarray binding signal [4, 13]: 0.00489 ± 0.0019
peptide microarray binding signal [4, 14]: 0.003 ± 0.00036

QTARKSTGGKAPR [H3 5-17 Q T A R Kme S T G G Kme A P R]
peptide microarray binding signal ([1]; peptide modifications: H3K9me1 H3K14me1, binder concentration: 50 nM): 0.00339 ± 6.1e-05
peptide microarray binding signal ([1]; peptide modifications: H3K9me1 H3K14me1, binder concentration: 500 nM): 0.00657 ± 6.6e-05
peptide microarray binding signal ([2]; peptide modifications: H3K9me1 H3K14me1, binder concentration: 10 nM): 0.00388 ± 5.4e-05
peptide microarray binding signal ([2]; peptide modifications: H3K9me1 H3K14me1, binder concentration: 100 nM): 0.0145 ± 0.0038
peptide microarray binding signal [3, 15]: 0.00068 ± 1.9e-05
peptide microarray binding signal [3, 16]: 0.000571 ± 1.1e-05
peptide microarray binding signal [4, 15]: 0.0061 ± 0.0011
peptide microarray binding signal [4, 16]: 0.00283 ± 0.00027

QTARKSTGGKAPR [H3 5-17 Q T A R Kac Sph T G G K A P R]
peptide microarray binding signal ([1]; peptide modifications: H3K9ac H3S10ph, binder concentration: 50 nM): 0.00592 ± 8.9e-05
peptide microarray binding signal ([1]; peptide modifications: H3K9ac H3S10ph, binder concentration: 500 nM): 0.0176 ± 0.0016
peptide microarray binding signal ([2]; peptide modifications: H3K9ac H3S10ph, binder concentration: 10 nM): 0.00507 ± 0.00017
peptide microarray binding signal ([2]; peptide modifications: H3K9ac H3S10ph, binder concentration: 100 nM): 0.0274 ± 0.0063
peptide microarray binding signal [3, 17]: 0.0005474 ± 5.3e-06
peptide microarray binding signal [3, 18]: 0.000514 ± 1.5e-05
peptide microarray binding signal [4, 17]: 0.00667 ± 0.00058
peptide microarray binding signal [4, 18]: 0.00265 ± 0.00012

QTARKSTGGKAPR [H3 5-17 Q T A R Kme S Tph G G K A P R]
peptide microarray binding signal ([1]; peptide modifications: H3K9me1 H3T11ph, binder concentration: 50 nM): 0.00179 ± 4.4e-05
peptide microarray binding signal ([1]; peptide modifications: H3K9me1 H3T11ph, binder concentration: 500 nM): 0.003 ± 0.00011
peptide microarray binding signal ([2]; peptide modifications: H3K9me1 H3T11ph, binder concentration: 10 nM): 0.002208 ± 2.2e-05
peptide microarray binding signal ([2]; peptide modifications: H3K9me1 H3T11ph, binder concentration: 100 nM): 0.00524 ± 0.00071
peptide microarray binding signal [3, 19]: 0.000396 ± 4.2e-05
peptide microarray binding signal [3, 20]: 0.000285 ± 3.1e-06
peptide microarray binding signal [4, 19]: 0.00856 ± 0.0022
peptide microarray binding signal [4, 20]: 0.00208 ± 5.1e-05

QTARKSTGGKAPR [H3 5-17 Q T A R Kac S Tph G G K A P R]
peptide microarray binding signal ([1]; peptide modifications: H3K9ac H3T11ph, binder concentration: 50 nM): 0.00266 ± 6.1e-05
peptide microarray binding signal ([1]; peptide modifications: H3K9ac H3T11ph, binder concentration: 500 nM): 0.0107 ± 0.00079
peptide microarray binding signal ([2]; peptide modifications: H3K9ac H3T11ph, binder concentration: 10 nM): 0.00531 ± 0.00025
peptide microarray binding signal ([2]; peptide modifications: H3K9ac H3T11ph, binder concentration: 100 nM): 0.0213 ± 0.0014
peptide microarray binding signal [3, 21]: 0.000755 ± 2.5e-05
peptide microarray binding signal [3, 22]: 0.000171 ± 1.9e-06
peptide microarray binding signal [4, 21]: 0.00547 ± 0.00037
peptide microarray binding signal [4, 22]: 0.00271 ± 0.00015

QTARKSTGGKAPR [H3 5-17 Q T A R Kme3 S T G G Kac A P R]
peptide microarray binding signal ([1]; peptide modifications: H3K9me3 H3K14ac, binder concentration: 50 nM): 0.005862 ± 5.4e-05
peptide microarray binding signal ([1]; peptide modifications: H3K9me3 H3K14ac, binder concentration: 500 nM): 0.0246 ± 0.0026
peptide microarray binding signal ([2]; peptide modifications: H3K9me3 H3K14ac, binder concentration: 10 nM): 0.0279 ± 0.0021
peptide microarray binding signal ([2]; peptide modifications: H3K9me3 H3K14ac, binder concentration: 100 nM): 0.0183 ± 0.013
peptide microarray binding signal [3, 23]: 0.0646 ± 0.051
peptide microarray binding signal [3, 24]: 0.089 ± 0.042
peptide microarray binding signal [4, 23]: 0.781 ± 0.051
peptide microarray binding signal [4, 24]: 0.939 ± 0.11
